T1: UNK ZnF1-3 (human, UniProt Q9C0B0 31-174)
T1 sequence: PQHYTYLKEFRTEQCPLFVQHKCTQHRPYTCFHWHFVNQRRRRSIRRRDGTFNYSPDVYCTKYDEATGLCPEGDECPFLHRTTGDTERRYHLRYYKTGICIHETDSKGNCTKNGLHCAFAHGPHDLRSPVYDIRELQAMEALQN

B1: chr16:49913422:49913423:+_ENSMUSG00000055447_ENSMUST00000084838|mus_mus|motif|central (ssRNA)
RNA: GGGAGUUCUACAGUCCGACGAUCGCUCUCUACGAUUGUAUAAGUGGAGGGCAGACAAUAAAUAAAAAUUGAAUAGAGGCGGUGACAGCAGAAAUCGGGAUUUGGGAGAGAAAAGCGCAUUGUGGGACAAAACAGAUGCGUGGUCAACAGAGGAUUGAGCAUCA
B2: chr16:49913422:49913423:+_ENSMUSG00000055447_ENSMUST00000084838|mus_mus|FALSE|FALSE (ssRNA)
RNA: B1 RNA with G80U, G81A
B3: chr4:109959997:109959998:-_ENSMUSG00000028546_ENSMUST00000106598|mus_mus|FALSE|FALSE (ssRNA)
RNA: GGGAGUUCUACAGUCCGACGAUCUAUAUAUAUAUAUUAAAGAUCCACAGACCACAGUGUGGAUGAUUGUAAAGUAAAUCUAUUAUUGGGAGGGGGUGGGGUGGGAAAGAAAGGGGGAAAAAAAAGAGAGGAAGAAAAGGCGCACAACAGAGGAUUGAGCAUCA
B4: chr8:73998637:73998638:+_ENSMUSG00000074247_ENSMUST00000124745|mus_hu|FALSE|FALSE (ssRNA)
RNA: GGGAGUUCUACAGUCCGACGAUCCUUGAUACAGGUUACAGCAUAAAUAAAAACUCAAGGAAAAUAAAUACAUCGGCUCCUAUGAGGUUGGAAGUGGUGUGGACGCAGGGUGUGGAUGGGCCGGCAGGGAGGCGGGCGGGCGGGCAACAGAGGAUUGAGCAUCA
B5: chr8:27092522:27092523:-_ENSMUSG00000037251_ENSMUST00000061850|mus_mus|FALSE|FALSE (ssRNA)
RNA: GGGAGUUCUACAGUCCGACGAUCAGCGGGGUGGGUUGUUGUUUGCUGUUGGUCGGUGUUUGUGAAGUGGUCGUGGGCGAAGAAGAAACAAGAAGAAAUGAGAUAUCUUGGCAGCAAAGAUCAUUGCUCCAAGGAACUCGACACCAACAGAGGAUUGAGCAUCA
B6: chr4:109959997:109959998:-_ENSMUSG00000028546_ENSMUST00000106598|mus_mus|motif|central (ssRNA)
RNA: B3 RNA with U80G, A81G
B7: chr12:86641468:86641469:-_ENSMUSG00000034290_ENSMUST00000040992|mus_hu|FALSE|FALSE (ssRNA)
RNA: GGGAGUUCUACAGUCCGACGAUCCAAGACCUCCCACAAUGUUGAUAAGAUUAUCAAACAUUUUGGUCUGGGGAAGAUGAAACAAAAUUAAUUUAGCUGUUUAUAGGAAGGUGGGAUGUGAGACUCAUCAAAGGUAGGAUGUGUCAACAGAGGAUUGAGCAUCA
B8: chr1:46159212:46159213:+_ENSG00000159596_ENST00000372025|hu_mus|hu_hu_hu_mus_True|8_68 (ssRNA)
RNA: GGGAGUUCUACAGUCCGACGAUCUCUGAUCCCUCCCAAGAAAGCUAGGAAACCGGCUCCAUAAGCCAUCUGAGUAAAAGCUAGGACGGGGAUAUAAGACUUUGUUAUUACCAUGAGAAGUGGGGGAGCAACGAAGGGGAUUAACAACAGAGGAUUGAGCAUCA
B9: chr1:205685097:205685098:-_ENSG00000069275_ENST00000367142|hu_hu|motif|central (ssRNA)
RNA: GGGAGUUCUACAGUCCGACGAUCUAUCAAGCCUGACUAUUGAGCACCUGUAUCCAGUUGAGUCACCACCACUGUCCUCCGGUUUGCAUGCAUGAUUUGAGGGGAAGACUAGAGUGUUUUAAAUCAUCAAUAAAAAGUGGAGAACAACAGAGGAUUGAGCAUCA
B10: chr2:238002776:238002777:+_ENSG00000198612_ENST00000392008|hu_hu|FALSE|FALSE (ssRNA)
RNA: GGGAGUUCUACAGUCCGACGAUCGAUUGAAGUAUACGCUUGAGAGACCAGGGCAAAGGCGCGUCUCCUUGUUGCAUCUCUAAGUGCUUCCAUAAUUGGCUGGACCGUCUCAGACCACUGGUGAGCGUUGAUGGUUGUAUAGAUCAACAGAGGAUUGAGCAUCA
B11: chr1:46159212:46159213:+_ENSG00000159596_ENST00000372025|hu_mus|hu_hu_hu_mus_True|68_98 (ssRNA)
RNA: B8 RNA with C44A, A130G, C131U, G132A
B12: chr4:109959997:109959998:-_ENSMUSG00000028546_ENSMUST00000106598|mus_hu|FALSE|FALSE (ssRNA)
RNA: GGGAGUUCUACAGUCCGACGAUCUGUUAUAUAUAAUUAAAGAUCCACAAAACACAGUGUGGAUGAUUGUAAAGCAAAUCAAUUAUUUUUGGGGGGGUGGGCGGGGGAGAGAAAGAAAAAAAAGAAAAGGAGCAGUGAGCUGAACAACAGAGGAUUGAGCAUCA
B13: chr6:36760027:36760028:-_ENSMUSG00000029838_ENSMUST00000101534|mus_hu|FALSE|FALSE (ssRNA)
RNA: GGGAGUUCUACAGUCCGACGAUCGUACCCGGCUCGCUGCAGCUCCUGCUUGGGCCGCUGCUGCUCUCCCCGCCUUCUGGACGGAUGACUCACUGGUCUCUUUCUUCCCCUCUCUCCACUUUGGAUUUUCCUCUGCUCUGGGGCCAACAGAGGAUUGAGCAUCA
B14: chr5:37680062:37680063:+_ENSMUSG00000029121_ENSMUST00000031004|mus_hu|mus_mus_mus_hu_False|8_38 (ssRNA)
RNA: GGGAGUUCUACAGUCCGACGAUCUUUGGGUGUAGCUGGUACCUCGUACACAGGACCGUCAUACAUGCCCCUGGAAACCCCUUGCAAUCCAAAAACCUUGCUUCUGAUUUUGACGCGCUGGUACAGGUGCUCUGGGAACGCCUUCAACAGAGGAUUGAGCAUCA
B15: chr18:54424204:54424205:+_ENSG00000091157_ENST00000357574|hu_mus|FALSE|FALSE (ssRNA)
RNA: GGGAGUUCUACAGUCCGACGAUCCCAGGCGUGGAGACAGGACAUGAAUAAUUUUGCGGUAUCCAUAGUAAGGUUGUAUUCUAGUAGGGUCAGUGGCUUGGACUUGCUGGCCCGGUACUCAGGGUCACUAUCCUCCCUGCUCUGCAACAGAGGAUUGAGCAUCA
B16: 95985174_95988629_161_5pUTR_ENSMUSG00000038486_ENSMUST00000035371|mouse|control|control (ssRNA)
RNA: GGGAGUUCUACAGUCCGACGAUCGGCUAAACUGAGGAUCCAAGAUAUUUCAGGGAGGGCUGCCUAUUUUUCUUCUGAGAGGCUCUGAAGACCUGAGCUUGGUUCCCCGGGUCAGGGAGUCCCCGGGUGAGGGAGGGGGUCCAGCAACAGAGGAUUGAGCAUCA
B17: chr8:35203877:35203878:-_ENSMUSG00000031513_ENSMUST00000033910|mus_hu|motif|central (ssRNA)
RNA: GGGAGUUCUACAGUCCGACGAUCGGAAGGGCACAUCCAAGCAUCAAAAACAUCAGUCCGAUUGCUCCUCCAAAGGACAAACGGAUCAAAGCUUUGAUGCCUGCCAUGGCGGUGACGUCGCUCCUGGCUCCACGACCCGAGGCGCAACAGAGGAUUGAGCAUCA
B18: chr7:54823571:54823572:-_ENSG00000132432_ENST00000352861|hu_mus|hu_hu_hu_mus_False|98_98 (ssRNA)
RNA: GGGAGUUCUACAGUCCGACGAUCUCCCAUGAUAGCAAAUCCUAUUGCUGUAGCCAUGGCAAUCUUCUGGAAUUCUUUUCUGUCGGGUUUGGUGCAUCUUUUAACCAGCCGAAUUGAGUCCUUUACAAACUGCCGGCUGGGCUCCAACAGAGGAUUGAGCAUCA
B19: 80410323_80421071_410_CDS_ENSMUSG00000027002_ENSMUST00000028386|mouse|control|control (ssRNA)
RNA: GGGAGUUCUACAGUCCGACGAUCCACAGCAGAUUCCAGGUUUUUGUCAAUAAGGUAGGAGGGUUUAGCCUUGGGGUCGCCACAUGCCUUCUUGAUGUUGUAGAGGCGCGUGAGCAUGCCGACGCCCCGGUCGUUGAGGAUGGUCAACAGAGGAUUGAGCAUCA
B20: chr3:94910677:94910678:-_ENSMUSG00000028126_ENSMUST00000107236|mus_mus|motif|central (ssRNA)
RNA: GGGAGUUCUACAGUCCGACGAUCACUUGAGCCGGGCCCCGGGAGUCCCGCGUCUCGGAUAGAACAAACCUAAAGGAAAACCGGGGCACCUGAGGUGCCCCCAAAAGCGAAUGCCCCCCCUCCCUCACCUCCCCAGCCACUGCCCAACAGAGGAUUGAGCAUCA
B21: chr7:75932113:75932114:+_ENSG00000106211_ENST00000248553|hu_hu|hu_hu_hu_mus_False|8_88 (ssRNA)
RNA: GGGAGUUCUACAGUCCGACGAUCCUGCGACCACUCAUCGGGCAACCGGGGCAGCCCGAAAGCUUGAUCGAAGAGGCGGCUGUGUGCAGGGUACCAGUCCCGGAAUGGUUCCCAGCUCGGGCUCCGCAGCGAGAAGGAGGGCACCAACAGAGGAUUGAGCAUCA
B22: chr2:25961539:25961540:-_ENSG00000143970_ENST00000336112|hu_mus|FALSE|FALSE (ssRNA)
RNA: GGGAGUUCUACAGUCCGACGAUCGAGUAAUGGAAAGCCUGCUCAUAACAAACCAUUUAACCCAAGAGCUCAUGAAACUUUAAGAGGAGGAAAGCAGCAUAGAGCAAUCAGAAUGGUAACUGAAGGGACCGUUCUAUGUAGGACCAACAGAGGAUUGAGCAUCA
B23: chr7:149838072:149838073:-_ENSMUSG00000048583_ENSMUST00000000033|mus_mus|motif|central (ssRNA)
RNA: GGGAGUUCUACAGUCCGACGAUCGAUCACUGCUCCCGUUAUGUAGGGAAUGGGUACAAUUGAUUAUGAGCGCAUAAAAAGCGGAGGAGGGAUUAAAAAAAAAAGGAAAAAACCGGCCCCAGAAAUAAAAAGAGGGGAAUAGAUCAACAGAGGAUUGAGCAUCA
B24: chr7:149838072:149838073:-_ENSMUSG00000048583_ENSMUST00000000033|mus_mus|FALSE|FALSE (ssRNA)
RNA: B23 RNA with G82U, G83A

Substitutions are numbered along the chain they refer to. The full ranking holds about 24,000 sequences; the median of “enrichment r” is about 0.99, and the highest 2% start at about 3.7. For the sample, the highest values were picked, then their nearest neighbours and some sequences at random.

The target in this test is T1, UNK ZnF1-3. Description: nsRBNS (natural sequence RNA bind-n-seq); RBNS binding buffer (assumed for nsRBNS): 25 mM Tris pH 7.5, 150 mM KCl, 3 mM MgCl2, 0.01% Triton X-100, 500 ug/ml BSA, 20 U/ml SUPERase-In, 4 C; UNK is unkempt and MSI1 is Musashi-1; names of the RNAs are library labels; protein concentration not given here; high values mean tight binding.
In turn, B1 registered a binding signal of 3.75 enrichment R.
Regarding B2, the binding signal was 3.41 enrichment R.
B3 displayed a binding signal of 5.2 enrichment R.
The molecule B4 came in with a binding signal of 3.01 enrichment R.
B5: the binding signal is 1.76 enrichment R.
Next, B6: 5.4 enrichment R; B7: 1.55 enrichment R; B8: 1.56 enrichment R.
Consider B9, for which the binding signal came out at 2.19 enrichment R.
B10 registered a binding signal of 0.907 enrichment R.
Take B11: the binding signal amounted to 1.71 enrichment R.
On to B12, for which the binding signal is 3.98 enrichment R.
Take B13: the binding signal was determined as 0.683 enrichment R.
Take B14: the binding signal turned out to be 0.747 enrichment R.
On to B15, for which the binding signal came out at 0.993 enrichment R.
For the molecule B16, the binding signal amounted to 1.92 enrichment R.
In the case of B17 it was 0.394 enrichment R; in that of B18, 0.647 enrichment R; in that of B19, 0.855 enrichment R.
In the case of B20 it was 2 enrichment R; in that of B21, 1.63 enrichment R; in that of B22, 3.45 enrichment R.
B23 came in with a binding signal of 9.4 enrichment R.
B24: the binding signal is 11 enrichment R.

Source of the values: paper PMC12136788.
